# Assay outcomes (PubChem BioAssay)
# HIF-2a inh – HIF-2a reporter inhibitors, primary screen, luminescence, 786-0 RCC cells. inhibition, % at 18.8 µM. 0.72% of 360,000 active. 786-0 RCC cells HIF-2a reporter, luciferase luminescence, overnight. AID 624352, 2012;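 active = inhibition of the luminescence signal of 40% or more relative to plate controls, in a single-dose primary screen at 18.75 µM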
# C8 TRAIL sens – viability loss with TRAIL in NB7+C8 cells, primary screen, TRAIL sensitizer project, cell-based, ATPlite luminescence; inhibition (viability loss, TRAIL sensitization), % at 10 µM; 1% of 360,000 active; AID 624354, 2012;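 active = compounds causing at least 50% loss of cell viability in the single-dose screen, relative to plate controls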
# CF NFkB block – inhibitors of PAF-induced NF-kB signaling, primary screen, cell-based, GFP fluorescence, uHTS | AID 588850, 2011 | 0.86% of 360,000 active | inhibition, % at 5 µM | KKLEB NF-kB-GFP reporter, GFP fluorescence overnight;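 active = at least 50% inhibition at 5 µM, scaled per plate between neutral and stimulator controls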;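 also: PAF is a Pseudomonas aeruginosa culture filtrate used as stimulus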
# iPSC survival up – enhancers of single-cell hiPSC survival, primary screen, ATPlite luminescence; 0.044% of 360,000 active; AID 602274, 2012; survival enhancement, % at 20 µM; 100% = ROCK inhibitor wells, 0% = DMSO; in the data active = survival enhancement above about 18%;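 also: cells exposed to compounds for 16 hours before the ATP read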
# KKLEB tox – cytotoxicity in KKLEB CF airway cells, primary screen, cytotoxicity control for CF NF-kB inhibitor project, cell-based, uHTS, fluorescence assay plates; 0.36% of 360,000 active; KKLEB CF airway cells viability, ATPlite luminescence, overnight; stronger effect = lower value; cells stimulated with P. aeruginosa culture filtrate; activity change (cytotoxicity), % at 5 µM;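 active = corrected activity change at or below -50% at 5 µM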
# PPC-1+TRAIL kill – compounds killing PPC-1 cancer cells with TRAIL present, primary screen, TRAIL potentiator project, ATPLite luminescence, uHTS; 0.41% of 220,000 active; cell killing (% activity), % at 4 µM or 5 µM; PPC-1 cells + TRAIL, ATPLite viability luminescence;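 active = cell killing above 50% in the first pass at 4 µM, then a duplicate retest at 5 µM averaging 50% or more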
# Mdm2-MdmX confirm – retested Mdm2-MdmX interaction blockers, confirmation, cell-based, luminescence, single concentration, set 2 | shares compounds with HIF-2a inh | SaOS-2 split-luciferase Mdm2/MdmX complementation | inhibition, % at 8 µM | 99% of 740 active | AID 504601, 2011;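 active = mean inhibition of the luminescence signal across two replicates at or above 26 percent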
# HIF-2a inh conf – HIF-2a reporter inhibitor retest, confirmation, luminescence, 786-0 RCC cells; 56% of 1,800 active; shares compounds with HIF-2a inh; HIF-2a luciferase reporter luminescence, overnight; AID 651580, 2012; inhibition, % at 18.8 µM;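 active = mean inhibition across four replicates of at least 40 percent at the single tested concentration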
# HIF-1a counter – HIF-1a luciferase reporter signal reduction – MiaPaCa-2 cells, single concentration, counter-screen for HIF-2a inhibitor project, confirmation. shares compounds with HIF-2a inh. MiaPaCa-2 HIF-1a luciferase reporter, desferoxamine, overnight. inhibition, % at 18.8 µM. 72% of 1,800 active. AID 651589, 2012;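 active = mean inhibition of the reporter signal across four replicates at the single tested dose of 50% or more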
# Hits are given with their value; 0 = inactive; - = no result shown; ! = not confirmed by another sample. This is a sample that favours compounds with a hit; in the whole collection about 2.2% have one here.
SMILES,HIF-2a inh,C8 TRAIL sens,CF NFkB block,iPSC survival up,KKLEB tox,PPC-1+TRAIL kill,HIF-2a inh conf,HIF-1a counter,others
O=C(Nc1ccc([N+](=O)[O-])cc1)Nc1ccc(OC(F)F)c(Cl)c1,42,0,64,0,-69,0,0,100,
[O-]/C(=C(\C(=S)Nc1cccc2ccccc12)[n+]1ccccc1)c1ccc2c(c1)OCCO2,70,0,0,0,0,0,0,0,
CCC(C)n1ncn(-c2ccc(N3CCN(c4ccc(O)cc4)CC3)cc2)c1=O (configuration not stated),0,0,0,0,0,0,-,-,
COC(=O)c1ccc2nc(Nc3nc4ccc(F)cc4s3)sc2c1,89,0,0,0,0,0,98,88,
CCc1cc2c(=O)[nH]c(N3CCCC3)nc2s1,0,0,0,0,0,0,-,-,
COc1ccc(OC)c(/C=N/Nc2nncn2/N=C/c2cc(OC)ccc2OC)c1,0,0,0,0,0,0,-,-,
CCCCCCCCNCCS(=O)(=O)NCCCCCCCC,51,0,0,0,0,-,0,106,
Oc1ccc(NCc2cccs2)cc1,57,0,0,0,0,-,0,78,
C=C1CC(COc2cc(=O)oc3ccccc23)(c2ccccc2)OC1=O (configuration not stated),90.1,93.3,97.8,0,-104.3,-,57.1,106.0,
Cc1cc(C(=O)N2CCCC(Nc3ccccc3)C2)c2ccc(F)cc2n1 (configuration not stated),0,0,0,0,0,-,-,-,
Cc1ccc(CNC(=O)CCNC(=O)c2ccc([N+](=O)[O-])cc2)cc1,0,0,0,0,0,-,-,-,
COc1cc(/C=N/N=C(/N)c2nonc2N)cc(Br)c1OCc1ccccc1C,0,0,0,0,0,0,-,-,
COc1cccc(CN2CC(C(=O)NCCSc3nnnn3C)CCC2=O)c1 (configuration not stated),0,0,0,0,0,-,-,-,
COCc1c(C(=O)N2CCc3ccccc32)oc2ccccc12,0,0,0,0,0,-,-,-,
O=C(O)c1cccc(COc2ccccc2Cl)c1,77,0,0,0,0,0,93,0,Mdm2-MdmX confirm=78
N/C(=N\OC(=O)c1cccc([N+](=O)[O-])c1)c1ccccn1,0,0,0,0,0,0,-,-,
COc1ccccc1CNC(=O)c1cccc(S(=O)(=O)N(C)c2ccccc2)c1,0,0,0,0,0,-,-,-,
CCOC(=O)c1cccc(NC(=O)/C=C/c2ccc3c(c2)OCO3)c1,47,85,0,0,0,0,69,0,
O=C1C=CC(=O)N1c1cccc(-c2ccccc2)c1,76,0,0,0,0,0,68,0,
CN1CCN(C(=O)c2ccc(-c3cccs3)s2)CC1,0,0,0,0,0,0,-,-,
COc1ccc(C2=Nn3c(nnc3-c3ccccc3OC)SC2)cc1OC,43,0,53,0,0,0,0,0,
Cc1cc(C)c2cc3c(N)c(C(=O)Nc4c(C)[nH]c(=O)[nH]c4=O)sc3nc2c1,69,0,0,0,0,0,0,66,
Cc1ccc2nc(NC(=O)CSCC(=O)OCC(=O)c3ccccc3)sc2c1,71,0,0,0,0,0,75,74,
O=C(NNC(=S)Nc1ccc(Cl)c(Cl)c1)c1ccccn1,0,0,0,0,0,0,-,-,Mdm2-MdmX confirm=85
COc1cc(OC)cc(-c2cc3ncccc3cn2)c1,0,0,0,0,0,-,-,-,
SMILES,HIF-2a inh,C8 TRAIL sens,CF NFkB block,iPSC survival up,KKLEB tox,PPC-1+TRAIL kill,HIF-2a inh conf,HIF-1a counter,others
C=CCn1c(O)c(N=NC(=O)CNC(=O)Cc2ccccc2)c2ccccc21,0,0,0,0,0,-,-,-,
COc1cccc(N2[C@@H](CC(C)=O)c3ccc(/C=C/C(C)=O)cc3S2(=O)=O)c1,45,0,0,0,0,-,0,0,
CCc1ccc(C(=O)Cn2ncc(Cl)c(Cl)c2=O)cc1,96,97,84,0,-68,0,0,104,Mdm2-MdmX confirm=103
Cc1ccc(Cl)c(NC(=O)COC(=O)c2ccccc2C(=O)c2ccc(Cl)c([N+](=O)[O-])c2)c1Cl,97,0,94,0,-99,0,0,108,
O=C(NCCC1CCCCN1S(=O)(=O)c1ccc(F)cc1)C(=O)NCc1ccncc1 (configuration not stated),43,0,0,0,0,-,0,0,
Cn1c(=O)n(C)c2cc(NC(=O)CCl)ccc21,51,0,0,0,0,0,0,81,
C[C@H](CO)N1C[C@H](C)[C@@H](CN(C)Cc2ccncc2)Oc2c(NS(=O)(=O)c3cccs3)cccc2C1=O,0,0,0,0,0,-,-,-,
COc1ccc2nc(C)cc(N/N=C/c3ccc(F)cc3)c2c1,87,93,0,0,-77,-,-,-,Mdm2-MdmX confirm=103
Cn1nc([N+](=O)[O-])nc1Sc1nnc(-c2ccccc2)o1,0,0,0,0,0,0,-,-,Mdm2-MdmX confirm=75
N#Cc1cccc2c1-c1ccccc1/C2=N/NC(N)=S,48,0,0,0,0,-,0,0,
Cn1nnnc1Sc1ncnc2scc(-c3cccs3)c12,-,-,-,-,-,-,-,-,Mdm2-MdmX confirm=103
COc1cc(OC)cc(C(=O)NC(C(=O)Nc2ccc3c(c2)OCCO3)C(C)C)c1 (configuration not stated),0,0,0,0,0,-,-,-,
Cc1ccc(Cn2ncc(Cl)c(Cl)c2=O)cc1,98,91,0,0,0,0,0,98,
CC(C)CC(NC(=O)OCc1ccccc1)C(=O)NC(Cc1ccccc1)C(=O)CCl (configuration not stated),47.8,90.4,0,0,0,-,73.0,87.3,
CCOC(=O)[C@H]1[C@H]2COc3ccc(Cl)cc3[C@@H]2N2C(=O)CN(Cc3ccc(Cl)cc3)C(=O)[C@@]12C,0,0,0,0,0,-,-,-,
